Data: PubChem BioAssay AID2073 (Sanford-Burnham Center for Chemical Genomics, 2009)
Screen size: about 290,000 compounds; about 570 (0.2%) were called active. Not shown: some 1% with an inconclusive outcome. This is one part of a sample in which actives are shown more often than they occur. Cut-off read from the data, not from the text of the source: active = inhibition mostly above about 51% (no sharp cut-off); inconclusive = no clear call, values can overlap the other calls; inactive = mostly below about 53%.

Molecular target: Voltage-dependent N-type calcium channel subunit alpha-1B (Homo sapiens) (UniProt Q00975)
Assay: inhibitors of Mint1-CaV2.2 protein interaction, biochemical, HTRF (AID 2073)
Conditions: at 20 µM, stronger effect = higher value

Voltage-dependent N-type calcium channel subunit alpha-1B (Homo sapiens), sequence (Q00975 whole entry, looked up): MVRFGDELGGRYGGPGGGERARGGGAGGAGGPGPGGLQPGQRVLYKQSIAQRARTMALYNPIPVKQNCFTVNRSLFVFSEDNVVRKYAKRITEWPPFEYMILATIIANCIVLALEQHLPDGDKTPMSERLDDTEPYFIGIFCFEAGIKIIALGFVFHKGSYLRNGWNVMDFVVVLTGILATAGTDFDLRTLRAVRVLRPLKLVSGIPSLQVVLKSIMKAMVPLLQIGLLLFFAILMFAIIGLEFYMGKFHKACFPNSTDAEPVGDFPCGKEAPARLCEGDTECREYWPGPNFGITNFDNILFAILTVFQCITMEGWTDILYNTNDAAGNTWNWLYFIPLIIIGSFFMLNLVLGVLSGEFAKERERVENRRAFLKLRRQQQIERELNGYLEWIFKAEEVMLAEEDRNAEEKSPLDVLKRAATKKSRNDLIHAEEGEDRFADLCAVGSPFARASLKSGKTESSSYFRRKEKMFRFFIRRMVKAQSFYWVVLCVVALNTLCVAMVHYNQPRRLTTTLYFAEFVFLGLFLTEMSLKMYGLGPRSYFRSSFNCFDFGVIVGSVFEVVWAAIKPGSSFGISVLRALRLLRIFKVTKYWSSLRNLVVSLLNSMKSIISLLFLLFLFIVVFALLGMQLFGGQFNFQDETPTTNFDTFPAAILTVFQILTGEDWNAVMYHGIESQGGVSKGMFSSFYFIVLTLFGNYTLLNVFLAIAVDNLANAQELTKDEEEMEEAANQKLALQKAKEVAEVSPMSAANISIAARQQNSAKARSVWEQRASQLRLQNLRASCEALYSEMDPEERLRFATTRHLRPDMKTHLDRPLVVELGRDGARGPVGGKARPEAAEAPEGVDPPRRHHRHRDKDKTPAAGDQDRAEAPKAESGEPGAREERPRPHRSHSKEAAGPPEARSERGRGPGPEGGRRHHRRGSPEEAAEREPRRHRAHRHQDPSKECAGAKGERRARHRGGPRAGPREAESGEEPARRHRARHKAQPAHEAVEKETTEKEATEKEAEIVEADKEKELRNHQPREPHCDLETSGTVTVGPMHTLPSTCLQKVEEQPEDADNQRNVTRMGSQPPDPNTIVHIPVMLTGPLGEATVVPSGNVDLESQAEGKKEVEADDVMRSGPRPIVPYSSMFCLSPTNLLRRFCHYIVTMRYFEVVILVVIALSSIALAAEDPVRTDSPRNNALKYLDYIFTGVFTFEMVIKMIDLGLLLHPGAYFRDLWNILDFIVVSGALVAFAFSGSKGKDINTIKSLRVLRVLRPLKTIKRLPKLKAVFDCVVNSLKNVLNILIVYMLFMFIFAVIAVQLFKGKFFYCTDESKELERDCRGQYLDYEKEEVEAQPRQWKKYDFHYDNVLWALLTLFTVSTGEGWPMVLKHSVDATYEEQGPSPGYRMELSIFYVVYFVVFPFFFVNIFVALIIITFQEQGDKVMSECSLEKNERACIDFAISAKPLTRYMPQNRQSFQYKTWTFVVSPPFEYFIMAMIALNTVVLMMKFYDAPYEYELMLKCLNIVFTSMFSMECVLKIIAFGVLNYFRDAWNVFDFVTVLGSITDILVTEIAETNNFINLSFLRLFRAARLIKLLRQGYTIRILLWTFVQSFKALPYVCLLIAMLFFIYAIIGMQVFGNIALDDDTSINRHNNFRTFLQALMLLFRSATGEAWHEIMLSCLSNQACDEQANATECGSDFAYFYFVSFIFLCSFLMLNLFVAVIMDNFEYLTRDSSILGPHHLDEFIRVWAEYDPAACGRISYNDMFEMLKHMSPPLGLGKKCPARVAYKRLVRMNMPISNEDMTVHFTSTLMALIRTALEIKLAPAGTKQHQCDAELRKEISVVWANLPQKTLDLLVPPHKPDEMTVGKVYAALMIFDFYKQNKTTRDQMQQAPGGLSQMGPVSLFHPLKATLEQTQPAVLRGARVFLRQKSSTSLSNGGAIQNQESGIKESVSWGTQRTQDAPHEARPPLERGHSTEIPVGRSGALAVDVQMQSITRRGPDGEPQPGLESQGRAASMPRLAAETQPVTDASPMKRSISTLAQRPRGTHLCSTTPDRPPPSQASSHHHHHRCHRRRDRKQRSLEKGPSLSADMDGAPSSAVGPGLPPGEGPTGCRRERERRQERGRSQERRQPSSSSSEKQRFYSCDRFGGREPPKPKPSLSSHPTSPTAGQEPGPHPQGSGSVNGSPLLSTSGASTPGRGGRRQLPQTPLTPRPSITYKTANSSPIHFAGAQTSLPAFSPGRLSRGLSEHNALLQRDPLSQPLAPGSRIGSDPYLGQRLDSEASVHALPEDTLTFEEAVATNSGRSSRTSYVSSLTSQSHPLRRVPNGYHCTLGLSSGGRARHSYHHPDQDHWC

## COc1ccccc1NC(=O)Cc1cccs1
  inhibition: -5.5% (inactive)

## Nc1nc(N)c(N=Nc2ccc(S(N)(=O)=O)cc2)c(=O)[nH]1
  inhibition: 13.6% (inactive)

## O=C(O)C=C1CCN(c2ncc(C(F)(F)F)cc2Cl)CC1
  inhibition: 13.7% (inactive)

## Cc1ccc(N2C(=O)C3C4C=CC(CNC(=S)N5CCN(c6ccccc6)CC5)(O4)C3C2=O)cc1 (stereo not given)
  inhibition: 45.6% (inactive)

## COC(=O)c1ccc(OCCOc2ccccc2C)cc1
  inhibition: 26.5% (inactive)

## NC(=O)CCC(NS(=O)(=O)c1ccc(Cl)cc1)C(=O)NCc1ccccc1 (stereo not given)
  inhibition: -16.2% (inactive)

## CCn1cc(-c2ccnc3cc(C(=O)O)nn23)c(C)n1
  inhibition: 39.6% (inactive)

## O=c1cc2oc3cc(O)c(O)cc3c(-c3ccccc3O)c-2cc1O
  inhibition: 68.3% (active)

## Cc1cccc(/C=N/N2CCN(c3ccccc3)CC2)c1
  inhibition: -12.6% (inactive)

## Nc1c(C(=O)N/N=C/c2ccccc2Cl)oc2nc(-c3ccccc3)cc(-c3ccco3)c12
  inhibition: 45.6% (inactive)

## CCOC(=O)c1cc(NC(=O)CCC(=O)O)ccc1N1CCCCC1
  inhibition: 19.3% (inactive)

## Nc1nc(O)c(N=Nc2ccc(S(N)(=O)=O)cc2)c(=O)[nH]1
  inhibition: 50% (active)

## c1ccc(Cc2nnc3sc(-c4cccnc4)nn23)cc1
  inhibition: -12.8% (inactive)

## N#Cc1c(C(F)(F)F)cc(C2CC2)[nH]c1=O
  inhibition: 6.1% (inactive)

## Cc1ccc(S(=O)(=O)N2CCN(CCNC(=O)C(=O)NCc3ccccc3)CC2)cc1
  inhibition: -2.1% (inactive)

## CC(C)c1ccc(/C=C2\SC(N3CCOCC3)=NC2=O)cc1
  inhibition: -2.3% (inactive)

## CCn1cc(C(=O)O)c(=O)c2cc(F)c(N/N=C/c3ccccc3)cc21
  inhibition: 6.4% (inactive)

## C=C1CCC[C@]2(C)C[C@H]3OC(=O)C(CN(Cc4ccc(OC)c(OC)c4)CC(C)O)[C@H]3CC12 (stereo not given in full)
  inhibition: 6.9% (inactive)

## COc1ccc(/C=C(/CC(=O)Nc2ccccc2)c2nc3ccccc3s2)cc1
  inhibition: 13% (inactive)

## O=C(/C=C/c1ccc2c(c1)OCO2)Nc1nc(-c2ccc(F)cc2F)cs1
  inhibition: 9.1% (inactive)

## N=C1S/C(=C\c2ccc(-c3cccc(Cl)c3)o2)C(=O)N1c1nccs1
  inhibition: 35.6% (inactive)

## O=C(c1ccc(COc2ccc(F)cc2)o1)n1cc(Br)cn1
  inhibition: 8% (inactive)

## Cc1cc(N)n2nc(C(F)(F)F)nc2n1
  inhibition: -3.1% (inactive)

## NC(=S)n1[nH]c(-c2ccc([N+](=O)[O-])cc2)c(N=Nc2cccc(Cl)c2)c1=O
  inhibition: 64.1% (inactive)
Measured here: average of repeat tests
  inhibition: 12.7%

## O=S(=O)(/N=C(/Nc1ccccc1)c1ccccc1O)c1ccccc1
  inhibition: -7.3% (inactive)

## CCc1nnc(N/N=C/c2c(C)[nH]c3ccccc23)n1N
  inhibition: 55.5% (active)

## CCNC(=O)NC(=O)COC(=O)C1CSC2(C)CCC(=O)N12 (stereo not given)
  inhibition: 3.1% (inactive)

## Cc1ccc(C)c(SCC(=O)NC(=O)Nc2ccc3c(c2)OCCO3)c1
  inhibition: 1.2% (inactive)

## CCOc1ccccc1-c1c2cc(O)c(=O)cc-2oc2cc(O)c(O)cc12
  inhibition: 24.8% (inactive)

## COc1cc2c(cc1NC(=S)NC(=O)/C=C/c1ccc(OC)c(OC)c1)oc1ccccc12
  inhibition: 14.5% (inactive)

## COc1cc(OC)cc(-c2nnc(Nc3nc4c(F)cccc4s3)o2)c1
  inhibition: 56.7% (active)

## COc1ccccc1OCC(=O)N/N=C/C=C/c1ccc([N+](=O)[O-])o1
  inhibition: 54.5% (active)

## COc1ccc(C2Nc3cccc4cccc(c34)N2)cc1Br
  inhibition: 25.7% (inactive)

## O=C(NC1CC1)c1cc(-c2ccco2)nc2ccccc12
  inhibition: 38.6% (inactive)

## N#CC1=C(N)Nc2ncnn2C1c1ccc([N+](=O)[O-])cc1 (stereo not given)
  inhibition: -11.4% (inactive)

## CCOc1ccc(C(CCc2ccccc2)NC(=O)c2ccccc2F)cc1OCC (stereo not given)
  inhibition: 5.7% (inactive)

## Cc1cc(C)cc(Nc2nc(-c3ccc(S(=O)(=O)N4CCCC4)cc3)cs2)c1
  inhibition: 67.2% (active)

## Cc1nn(Cc2noc(C(=O)NCCc3ccccn3)n2)c(C)c1Br
  inhibition: 7.3% (inactive)

## O=C(O)C1CCC(N2C(=O)c3cccc([N+](=O)[O-])c3C2=O)CC1 (stereo not given)
  inhibition: 5.9% (inactive)

## COc1cc(/C=C(\C#N)c2nc(-c3cc4ccccc4oc3=O)cs2)ccc1O
  inhibition: 23.3% (inactive)

## COC(=O)C1C(O)=C(C=NC2CCCCC2)C(=O)CC1(C)C (stereo not given)
  inhibition: 10.7% (inactive)

## CSc1nc(N2CCN(CCO)CC2)c2sc3nc(-c4ccco4)c4c(c3c2n1)CCC4
  inhibition: 64% (active)

## Cn1c(N)c(C(=O)COC(=O)c2cc(-c3ccccc3)nc3ccccc23)c(=O)n(Cc2ccccc2)c1=O
  inhibition: 21.7% (inactive)

## O=C(CSc1nnc(-c2ccco2)n1-c1ccccc1)NCC1CCCO1 (stereo not given)
  inhibition: 9.9% (inactive)

## COc1ccccc1NC(=O)C1=C(C)NC(=O)NC1c1ccccc1[N+](=O)[O-] (stereo not given)
  inhibition: 55.2% (active)

## COc1nc2ccccc2nc1OC
  inhibition: -4.1% (inactive)

## C[C@H]1[C@H](C)CC[C@]2(C)CC[C@]3(C)C(=CC[C@@H]4[C@@]5(C)CC[C@@H](O)[C@](C)(C(=O)O)[C@@H]5CC[C@]43C)[C@H]12
  inhibition: 77% (active)

## O=C1OC(c2ccc(F)cc2)=C/C1=C\c1ccc([N+](=O)[O-])o1
  inhibition: 73% (active)

## CC(C)Oc1cccc(C(=O)C2CCCN(C(=O)c3ccsc3)C2)c1 (stereo not given)
  inhibition: -8.4% (inactive)

## COc1cccc(-c2nc(NCc3cccnc3)c3ccccc3n2)c1O
  inhibition: 14.2% (inactive)

## CC(C)O/C(=N\S(=O)(=O)c1ccc(Cl)cc1)c1ccccc1
  inhibition: 3.7% (inactive)

## O=C(NC1=C(Nc2ccc(Cl)cc2)C(=O)c2ccccc2C1=O)c1ccccc1
  inhibition: -10.9% (inactive)

## Cc1ccc(NC(=O)c2cc(-c3ccc(C)c(C)c3O)n[nH]2)cc1C
  inhibition: 12.1% (inactive)

## Nc1nc(N2CCN(c3ccccc3)CC2)n[nH]1
  inhibition: -13.2% (inactive)
